Screening results (PubChem BioAssay)
Only some compounds are listed: those with a hit (about 1.7% of all), similar ones and a draw of the others.
KCNH2 3.1 block = blocks the human KCNH2 3.1 channel isoform. U2OS KCNH2 3.1, thallium flux FluxOr; active compounds read low. activity change, % (tested at about 1.8 µM). 340,000 tested, 0.95% active. AID 720553;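 active means maximum activity change below -70%; inconclusive means maximum activity change from -70% to -50%; inactive means maximum activity change above -50%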;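 further: thallium influx rate constant from kinetic fluorescence after stimulation buffer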
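Measured as rate of thallium-driven FluxOr signal in transduced U2OS cells carrying the 3.1 channel, read kinetically for 2 min upon stimulation; values are rate constants scaled to DMSO control wells.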
FBPA coupling cs = inhibits coupling enzyme system, counter-screen for aldolase hits. coupling enzyme system counterscreen, AmpLite Red fluorescence. activity change, negative = inhibition, % at 58.2 µM, hits read low. 290,000 tested, 0.67% active; in the data active means activity change below about -30%
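Fluorescence at 525 nm excitation and 598 nm emission measured inhibition of the coupled detection system without aldolase. Compounds (at 57.5 uM final) were preincubated 10 min at room temperature with coupling enzyme reagent before a 20 min substrate/AmpLite Red step.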
USP1-UAF1 inh = inhibitors of human USP1/UAF1 deubiquitinase. O94782. recombinant USP1/UAF1, Ub-Rhodamine cleavage fluorescence. Potency, µM (highest dose often 57.1 µM), hits mostly inhibitors. 390,000 tested, 0.23% active. AID 743255; active means well fitted inhibition curve with a large enough effect; inconclusive means small, poorly fitted or top-dose-only effect; inactive means no such curve, though single readings can be large or run the other way; further: nearly all actives have a fitted effect of over 60% in size
Target sequence (O94782 whole entry, looked up): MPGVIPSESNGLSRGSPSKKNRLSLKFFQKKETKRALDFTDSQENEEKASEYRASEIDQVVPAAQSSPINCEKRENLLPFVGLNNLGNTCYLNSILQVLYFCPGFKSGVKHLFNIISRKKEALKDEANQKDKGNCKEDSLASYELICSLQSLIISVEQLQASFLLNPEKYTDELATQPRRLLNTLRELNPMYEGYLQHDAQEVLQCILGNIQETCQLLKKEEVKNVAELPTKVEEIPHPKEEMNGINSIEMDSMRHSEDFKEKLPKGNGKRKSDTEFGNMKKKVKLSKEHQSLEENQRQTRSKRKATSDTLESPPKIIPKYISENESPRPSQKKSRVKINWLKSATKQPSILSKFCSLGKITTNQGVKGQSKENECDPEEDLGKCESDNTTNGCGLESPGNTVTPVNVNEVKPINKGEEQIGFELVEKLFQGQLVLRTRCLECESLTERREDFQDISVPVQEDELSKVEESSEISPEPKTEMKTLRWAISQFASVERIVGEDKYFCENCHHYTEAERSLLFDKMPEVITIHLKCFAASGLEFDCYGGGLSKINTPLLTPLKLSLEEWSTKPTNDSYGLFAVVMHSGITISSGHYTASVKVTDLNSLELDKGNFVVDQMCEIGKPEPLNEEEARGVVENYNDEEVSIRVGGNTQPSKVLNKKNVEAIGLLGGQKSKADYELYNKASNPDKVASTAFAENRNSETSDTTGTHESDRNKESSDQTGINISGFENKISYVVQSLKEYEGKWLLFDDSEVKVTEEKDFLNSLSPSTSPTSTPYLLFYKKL
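1 nM enzyme complex + cpd, 15 min RT; start with Ub-Rho 150nM final; kinetic fluorescence ex 480/em 540, 6 reads q60 s. Buffer 50mM HEPES pH 7.8, 0.5mM EDTA, 0.1 mg/ml BSA, 1mM TCEP, 0.01% Tween-20.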
hERG WT inh = inhibitors of human wildtype KCNH2 potassium channel; activity change, % at 1.84 µM; Q12809; 340,000 tested, 0.37% active; U2OS, BacMam KCNH2, thallium flux FluxOr; active compounds read low;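 active means maximum activity change below -70%; inconclusive means maximum activity change between -70% and -50%; inactive means maximum activity change above -50%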
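U2OS cells were transduced with wild-type KCNH2 virus (2.03 x 10^8 / mL) for 4 h at room temperature, then cultured overnight at 37 C. Thallium flux was read with FluxOr dye. Rate constants were normalized to DMSO controls.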
Giardia kill = kills Giardia lamblia. AID 540267. Giardia lamblia trophozoite viability. activity change, % at 7.66 µM, hits read low. 340,000 tested, 0.15% active; in the data active means activity change below about -80%; inconclusive means between about -30% and that limit;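 further: parasites exposed to compound for two days anaerobically before the ATP read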
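Luminescence from cellular ATP indicates surviving trophozoites (100 cells/well) following 48 hrs anaerobic compound treatment at 37 deg C; signal develops 15-30 min at room temperature.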
A number is an active result; – = inactive; ? = inconclusive; · = no result given.

SMILES | KCNH2 3.1 block | FBPA coupling cs | USP1-UAF1 inh | hERG WT inh | Giardia kill
CN(C)CCN(Cc1ccco1)C(=O)c1oc2ccccc2c1NC(=O)c1cccc(F)c1 | · | · | – | · | ·
CCC(c1ccc(O)c(O)c1)C(CC)c1ccc(O)c(O)c1 (configuration not stated) | – | · | – | – | –
C=CCn1c2ccccc2c(=O)c2cc(C#Cc3cc(OC)cc(OC)c3)ccc21 | -97.3 | · | – | – | –
Nn1cnnc1N/N=C\c1ccc(-c2ccccc2[N+](=O)[O-])o1 | – | -49 | ? | – | –
COc1ccc(N(C)C(=O)c2cn(C3CCCCC3)c(=O)c3c2c2ccccc2n3C)cc1 | · | · | – | · | ·
O=C(NCc1ccncc1)/C(=C\c1ccc(F)cc1)NC(=O)c1ccccc1 | ? | – | – | – | –
CC(C)CSc1oc(-c2ccco2)nc1S(=O)(=O)c1ccc(Br)cc1 | · | · | – | · | ·
CC1(C)Cc2c(ccc3ccccc23)C2=C(C(=O)N3CCCC3)C(=O)C(=O)N21 | – | -45 | – | – | –
Fc1ccc(C2CC(c3ccco3)n3ncnc3N2)cc1 (configuration not stated) | -175 | – | – | -130 | –
Cc1cccc(CN2CCC(C(=O)Nc3cccc(-c4cccc(F)c4)c3)CC2)n1 | -94 | – | – | -74 | –
COc1cc(CNC(C)c2ccccc2)cc(Br)c1OCc1ccccc1 (configuration not stated) | – | – | – | – | –
Cc1cccc(NC(=O)CN2C(=O)C(c3ccccc3)=NC23CCC(C)CC3)c1 (configuration not stated) | · | · | – | · | ·
COc1ccc(Cl)cc1-n1nnc(-c2nsc(NC(=O)c3ccccc3Cl)n2)c1C | · | · | – | · | ·
Nc1ccccc1Nc1cc(-c2cccc(Cl)c2)nn1-c1ccccc1 | – | – | – | – | –
CCc1cccc(CC)c1NC(=O)/C(C#N)=C/c1ccccc1C(F)(F)F | – | – | – | – | –
COc1ccc(/C=N/Nc2cc(N3CCCC3)nc(N3CCCC3)n2)cc1 | · | -40 | ? | – | –
O=C(NCc1cccnc1)c1ccc([N+](=O)[O-])o1 | – | – | – | · | -89.5
Cc1ccccc1C(=O)OCc1nnc(-c2ccc(Cl)cc2)o1 | -76.7 | – | – | – | –
O=C(NCCCl)c1ccc(OCc2ccccc2)cc1Cl | -112.8 | – | – | – | –
CCCCCCNc1nc(NCc2ccco2)nc(OCC)n1 | -73 | – | – | – | –
CC(C)CCCC(C)CCCC(C)CCCC(C)C(=O)O (configuration not stated) | · | – | · | · | ·
CC(N)COC(=O)C(CCCCN)NC(=O)Cc1c(-c2ccc3ccccc3c2)[nH]c2c1ccc1ccccc12 (configuration not stated) | · | – | · | · | ·
CC(=O)c1cccc(NC(=O)c2cc(=O)c3ccccc3o2)c1 | – | – | – | – | –
CC12CCC(C(=O)N(c3nccs3)C1=O)C2(C)C (configuration not stated) | – | · | ? | – | –
COC(=O)CNC(=O)Nc1cc(C(=O)NCc2ccc(C)cc2)ccc1N1CCCC1 | · | · | – | · | ·
SMILES | KCNH2 3.1 block | FBPA coupling cs | USP1-UAF1 inh | hERG WT inh | Giardia kill
OC1CCCN(CC(O)COc2ccc(-c3ccccc3)cc2)C1 (configuration not stated) | -72 | – | – | – | –
Nc1nonc1NN=C1CCCCC1 | -80.5 | – | – | – | –
O=C1CCc2cc(S(=O)(=O)NC(C(=O)NCc3cccnc3)c3ccccc3)ccc2N1 (configuration not stated) | – | – | – | – | –
O=C(CS(=O)c1ccc(C(F)(F)F)cc1[N+](=O)[O-])Oc1ccccc1 (configuration not stated) | – | -39 | – | – | –
CC(=O)c1c(C)[nH]c(C(=O)N2CCN(c3ccc(F)cc3)CC2)c1C | – | – | – | – | –
COCCCN1C(=O)c2ccccc2CC1(C)C(=O)NC1CCCCC1 (configuration not stated) | · | · | – | · | ·
CN1C(=O)C[C@H](C(=O)O)[C@@H]1c1cccnc1 | · | – | · | · | ·
